Compound activity from PubChem BioAssay.
This is a sample that favours compounds with a hit; in the whole collection about 19% have one here.
IL-1B inflam inh: blocks inflammasome-driven IL-1 beta release; THP-1 LPS/ATP IL-1B secretion, AlphaLISA, 16 h; hits give low values; 360,000 tested, 4.7% active; activity change, % at 57.5 µM; in the data active means activity change below about -50%; inconclusive means mostly about -30% to -49%
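THP-1 cells pretreated 1 hr with compounds (up to 57.5 uM final), then stimulated with LPS (250 ng/mL final) plus ATP (1.25 mM final); secreted IL-1B measured by AlphaLISA after 16 hr, decreased signal indicating inhibition.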
DT40 TDP1 no CPT: qHTS for Inhibitors of human tyrosyl-DNA phosphodiesterase 1 (TDP1): qHTS in cells in absence of CPT; Potency, µM (doses to about 46.2 µM), actives largely listed as inhibitors; 420,000 tested, 15% active; DT40 Tdp1-/- hTDP1 cells, no CPT, ATP luminescence, 48 h; further: nearly all actives have a fitted effect of over 55% in size
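Readout: luminescence from CellTiter-Glo after 30 min in the dark at RT. Cells: DT40 Tdp1-/- with stable hTDP1, 400/well. Exposure: compounds alone, ≥48 hr, 37 °C.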
TDP1 cell CPT: growth inhibition of DT40 Tdp1-/-;hTDP1 cells with camptothecin (screen for TDP1 inhibitors) | chicken DT40 Tdp1-/-;hTDP1 cells + 20 nM CPT, ATP luminescence, 48 h | Potency, µM (series often up to 46.2 µM), usual class: inhibitors | 420,000 tested, 12% active; further: nearly all actives have a fitted effect of over 55% in size
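Cell growth measured by CellTiter-Glo luminescence after a minimum 48 h, 37 C compound exposure with 20 nM CPT in Tdp1-knockout DT40 cells stably expressing hTDP1, seeded 400/well; qHTS titration format.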
HT1080-NT tox: kills 2HG-producing HT-1080-NT fibrosarcoma cells. HT-1080-NT fibrosarcoma viability, CellTiter-Glo ATP luminescence, 48 h. Potency, µM (highest dose often 46.1 µM), hits mostly cytotoxic. 360,000 tested, 1.6% active. AID 686970;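 further: NT is the 2HG producing partner of a matched IDH1 knockdown line; nearly all actives have a fitted effect of over 55% in size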
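Toxicity toward the 2HG-producing NT line was scored as %Activity, normalised to DMSO and no-cell wells, from CellTiter-Glo luminescence after 48 hours' treatment.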
HT1080 IDH1KD tx: HT-1080 IDH1 knockdown cell toxicity (counter line); HT-1080 IDH1 knockdown viability, ATP luminescence, 48 h; Potency, µM (highest dose often 46.1 µM), most hits filed as cytotoxic; 360,000 tested, 2% active
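Viability of IDH1-knockdown HT-1080 fibrosarcoma cells was assessed by CellTiter-Glo after 48 h at 37 °C with titrated compound; concentration-effect curves were classified by fit quality and response size.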
Hits are given with their value; 0 = inactive; ? = inconclusive; - = no result shown; [ ] = another dose, or the depositor's remark. Unless noted, the call rests on the fitted dose curve; in most records, active means well fitted curve in the direction sought with a large enough effect; inconclusive means small, poorly fitted or top-dose-only effect, or another doubt; inactive means no such curve, though single readings can be large; an effect the other way counts as inactive or inconclusive.

SMILES	IL-1B inflam inh	DT40 TDP1 no CPT	TDP1 cell CPT	HT1080-NT tox	HT1080 IDH1KD tx
C=CCOc1ccc(CN(C)CC(=O)Nc2ccc3c(c2)CCC3)cc1	0	?	23.1µM	0	0
CCOc1ccccc1NC(=O)c1nc(S(=O)(=O)Cc2ccccc2F)ncc1Cl	-	?	0.562µM	-	-
Cc1ccsc1/C=N/NC(=O)c1c[nH]c2ccccc12	0	?	?	0	0
COc1ccccc1N1CCN(C(=O)c2cc(-c3cccc(Cl)c3)on2)CC1	0	12.6µM	?	0	0
COC(=O)[C@@]12C[C@@H](CC(=O)N3CCN(C(=O)c4ccco4)CC3)C(=O)N(Cc3cccc4ccccc34)C1=CCC(C)(C)C2	?	18µM	?	?	21µM
Cc1ccc(S(=O)(=O)N(CC(=O)NCC2CCCO2)C2CCCCC2)cc1 (stereo unspecified)	0	?	0	0	0
COc1cccc(C(=O)Nc2sc3c(c2C#N)CCN(C(C)=O)C3)c1	0	1.5µM	2.1µM	2.6µM	2.9µM
Cc1ccc(-n2nnnc2CNC(=O)c2ccc([N+](=O)[O-])o2)cc1C	-102	7.3µM	13µM	0	?
COc1ccc(C2=NOC(C(=O)NCc3ccco3)C2)cc1 (stereo unspecified)	0	2.8µM	4µM	7.1µM	6.3µM
CCCCN(C=O)c1c(CC)nc2ccc(C(=O)NCc3ccc4c(c3)OCO4)cn12	0	?	?	0	0
C#CCNc1c2c(nc3ncnn13)CC(C)CC2 (stereo unspecified)	0	0	0	0	0
CCCCCCNC(=O)O[C@@]12CN(S(=O)(=O)c3ccc(C)cc3)C[C@]1(O)Cn1c(=O)n(CCCCCC)c(=O)n1C2	0	?	0	0	0
CCCc1[nH]nc2c1C(c1ccc(OC)c(CSC3=NCCS3)c1)C(C#N)=C(N)O2 (stereo unspecified)	0	21µM	?	0	?
CNC(=O)COC(=O)c1cc(-c2ccccc2)nn1-c1ccccc1	0	0	?	0	0
CCOc1c(Br)cc(/C=C(\C#N)C(=O)NC2CC2)cc1OC	0	?	?	23.1µM	?
COc1cc(=O)n2c(c1C(=O)NCc1ccco1)CCN(Cc1cccc(C(F)(F)F)c1)CC2	-	0	0[9.04 µM]	-	-
Nc1nnc(SCC(=O)N2CCN(c3cccc(Cl)c3)CC2)n1-c1ccccc1	0	0	?	0	0
COc1cc2c(cc1C1NC(=S)NC(C)=C1C(N)=O)CCCC2 (stereo unspecified)	?	0	?	0	0
CCOc1ccc(C(=O)COC(=O)c2c(-c3ccccc3)noc2C)cc1	0	21µM	?	?	?
COc1ccc(NS(=O)(=O)c2cccc(C(=O)N3CCCCCC3)c2)cc1	0	0	0	0	0
OC1(c2cccnc2)CCN(Cc2ccc3c(c2)CN(Cc2ccc4nsnc4c2)CCO3)CC1	-	?	0[9.04 µM]	-	-
Cc1cccc(Cc2c(C)nc3c(-c4ccccc4)c(C)[nH]n3c2=O)c1	-	3.7µM	5.8µM	-	-
O=C(CCC(=O)N1CCN(c2ccccc2F)CC1)N1CCN(c2ccc(F)cc2)CC1	0	16.4µM	?	0	0
Nc1[nH]c(C(=O)c2ccccc2)c(-c2ccncc2)c1C(=O)NCCc1c[nH]c2ccccc12	0	?	?	0	0
COCCCNC(=O)C[C@H]1C[C@H](C(=O)N2CCCCC2)[C@@]2(C)c3[nH]c4ccc(Cl)cc4c3CCN2C1=O	0	13µM	21µM	0	0
SMILES	IL-1B inflam inh	DT40 TDP1 no CPT	TDP1 cell CPT	HT1080-NT tox	HT1080 IDH1KD tx
c1ccc(N2CC3COc4ccccc4C3=N2)cc1 (stereo unspecified)	0	0	0	0	0
Cc1ccc(S(=O)(=O)c2nnn3c2nc(N2CCN(c4ccc(F)cc4)CC2)c2cc(Cl)ccc23)cc1C	-	0	0	-	-
Cc1ccc(F)cc1NC(=O)N1c2ccccc2NC(=O)CC1C (stereo unspecified)	0	0	0	0	0
Cc1ccc(C)c(N2N=C(C(=O)Nc3ccc(N4CCOCC4)cc3)CCC2=O)c1	0	0	0	0	0
Cc1cc(N2CCN(C)CC2)nc2ccc(NC(=O)c3ccc(Br)o3)cc12	0	18.4µM	?	?	?
CCc1nc(Nc2cccc(OC)c2)c2oc3ccccc3c2n1	0	?	?	0	0
Cc1nc2c(c(C)c1CCC(=O)Nc1cccc(C(F)(F)F)c1)c(=O)n(C)c(=O)n2C	-	16.4µM	?	-	-
O=C(CCC1CCCN(C(=O)c2ccc3cc[nH]c3c2)C1)N1CCN(c2ccccn2)CC1 (stereo unspecified)	0	?	16µM	0	0
COC(=O)c1ccc(C(=O)Nc2ccc3nc(-c4ccncc4)[nH]c3c2)cc1	0	0	?	0	0
COc1ccc(CC(=O)N(C)Cc2ccc(C(C)(C)C)cc2)cc1S(=O)(=O)N1CCOCC1	0	29µM	21µM	0	0
CCOC(=O)C(N)CSC1CC(=O)N(CCc2ccccc2)C1=O (stereo unspecified)	0	0	0	0	0
C=CCn1c(CNS(=O)(=O)c2ccc(Br)cc2)n[nH]c1=S	0	?	?	0	0
O=C(C[C@H]1C[C@H](C(=O)N2CCCCC2)[C@@]2(CCc3ccccc3)c3[nH]c4ccc(Cl)cc4c3CCN2C1=O)NCCN1CCOCC1	0	0	0	0	0
Cc1ccc(S(=O)(=O)NCCC(=O)Nc2ccc(Cl)c(Cl)c2)cc1	0	16.4µM	?	0	?
N#CC1=C(N)Oc2ccccc2C12C(=O)Nc1n[nH]c(-c3ccccc3)c12 (stereo unspecified)	0	?	0	0	0
CCOC(=O)C1CCCN(C(=O)COc2ccc(C(=O)c3ccc(F)cc3)cc2)C1 (stereo unspecified)	0	?	18.4µM	0	0
CCOc1ccccc1CNS(=O)(=O)c1ccc(-c2coc(C)n2)cc1	-	16.4µM	16.4µM	-	-
Cc1cc(NC(=O)CCC(=O)N(CC(=O)NCC2CCCO2)c2ccc(C(C)C)cc2)no1 (stereo unspecified)	0	0	0	0	0
O=C(N/N=C/C(Br)=C/c1ccccc1)c1n[nH]c2c1CCC2	0	4.11µM	2.59µM	?	7.94µM
C[C@@H]1CN([C@H](C)CO)S(=O)(=O)c2ccc(Br)cc2O[C@@H]1CN(C)C(=O)Nc1ccc(C(F)(F)F)cc1	-70.2	?	20.6µM	?	?
CN(C)c1ccc(/C=N/NC(=O)CN(c2cccc(Cl)c2)S(C)(=O)=O)cc1Br	-50	16µM	26µM	?	?
COc1ccccc1N1CCN(C(=O)c2c(-c3ccccc3Cl)noc2C)CC1	0	20.6µM	?	?	?
